Data taken from PubChem BioAssay (NCATS).
Values joined by “and” are separate entries in the source; they are usually repeats but may differ in a detail not shown here. Equal entries are not always repeated. Records with an inconclusive call do not appear. Active and inactive are the calls of the source. Unless noted, calls follow the shape of the dose curve; as a rule, active = well fitted curve in the direction sought with a large enough effect; inconclusive = small, poorly fitted or top-dose-only effect, or another doubt; inactive = no such curve, though single readings can be large; an effect the other way counts as inactive or inconclusive. Where a SMILES comes first, the peptide text is derived from it. [ ]: non-standard residue; d: D form. pGlu = O=C1CC[C@@H](C(=O)O)N1

Assays:
[1] = qHTS Assay for Identifying Gametocytocidal Compounds (AID 743244);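 also: % is scaled to controls: 0 for no effect and ±100 for the full control effect; actives lower the fluorescent signal which means gametocytes are killed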; conditions: P. falciparum 3D7 stage III-V gametocytes, alamarBlue, 72 h; max response: stronger effect = lower value
Outline: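 In this qHTS viability screen, late-stage 3D7 gametocytes are incubated with compound for 72 h, then with alamarBlue for 24 h; reduced resorufin fluorescence marks killing.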

[2] = qHTS assay to identify small molecule inhibitors of chordoma cells - UCH-2 (AID 1259356); conditions: UCH-2 chordoma viability, CellTiter-Glo ATP luminescence, 48 h; series mostly up to 46.1 µM; also: % is scaled to controls: 0 for no effect and ±100 for the full control effect
[3] = P-glycoprotein substrates identified in KB-8-5-11 adenocarcinoma cell line, qHTS therapeutic library screen (AID 1346987); conditions: KB-8-5-11 (P-gp overexpressing) viability, CellTiter-Glo, 72 h; series mostly up to 44.5 µM; also: % is scaled to controls: 0 for no effect and ±100 for the full control effect; nearly all actives have a fitted effect of over 65% in size
Outline: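 In this qHTS, P-gp-rich KB-8-5-11 cells received library compounds across a concentration range. Viability was quantified by luminescence after 72 h at 37 degree C.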

[4] = qHTS assay for small molecule agonists of the antioxidant response element (ARE) signaling pathway measured by Nrf2-dependant transcriptional activity - cell viability counter screen (AID 720653; active = well fitted curve in the direction sought with a large enough effect in the repeat runs; an effect the other way counts as inactive or inconclusive; also: % is scaled to controls: 0 for no effect and ±100 for the full control effect); conditions: ARE-bla HepG2 viability, CellTiter-Glo ATP luminescence, 16 h; stronger effect = lower value
Outline: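 Cytotoxicity counter screen: intracellular ATP quantified by CellTiter-Glo luminescence in the same ARE-bla HepG2 plates, after 16 h compound exposure and a 2 h beta-lactamase substrate step.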

[5] = molecular target: T1, Hexokinase-4 (Homo sapiens) + Glucokinase regulatory protein (Homo sapiens) (UniProt P35557+Q14397); assay: qHTS assay for inhibitors of recombinant human GCK-GKRP interaction: Diaphorase-coupled assay (AID 743205); conditions: G6PDH/diaphorase resorufin fluorescence; series mostly up to 57.5 µM
Outline: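 GST-GCK (10 nM) with FLAG-GKRP (10 nM), 5 mM glucose and 0.4 mM ATP in pH 7.6 Hepes; compounds preincubated 20 min with substrate. G6PDH/diaphorase coupling converts resazurin to resorufin, read kinetically (ex 525/em 590 nm) for 30 min.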

[6] = molecular target: T1, Hexokinase-4 (Homo sapiens) + Glucokinase regulatory protein (Homo sapiens); assay: qHTS assay for inhibitors of recombinant human GCK-GKRP interaction: ADP-Glo assay (AID 743206); conditions: ADP-Glo luminescence, 60 min, 0% = vehicle-only wells with enzyme present; series mostly up to 76.9 µM;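 also: plate controls were DMSO plus enzyme for no effect and no enzyme for full effect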
Outline: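 Pin-transferred compounds meet a 15 nM GST-GCK/15 nM FLAG-GKRP/2 uM S6P mix (dispense concentrations). ATP is then added to 0.4 mM final with 5 mM glucose, and the reaction runs 60 min at room temperature. ADP is quantified luminescently.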

[7] = molecular target: T1, Hexokinase-4 (Homo sapiens) + Glucokinase regulatory protein (Homo sapiens); assay: qHTS assay for inhibitors of recombinant human GCK-GKRP interaction: HTRF assay (AID 743207); conditions: recombinant GCK-GKRP HTRF binding, 60 min, with sorbitol-6-phosphate; series mostly up to 57.5 µM;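 also: 0% = DMSO with GCK present and -100% = DMSO wells lacking GCK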
Outline: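 GST-GCK and FLAG-GKRP (5 nM each) were combined with 2 uM S6P in pH 7.1 Hepes/MgCl2/KCl/DTT buffer, then compound and anti-FLAG XL665/anti-GST K antibodies were added. After 60 min at room temperature, HTRF 665/615 nm emission was read.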

[8] = qHTS assay for cell viability of HEK293 cells (AID 743288); conditions: ATP luminescence (CellTiter-Glo), 18 h; max response: stronger effect = lower value; also: % is scaled to controls: 0 for no effect and ±100 for the full control effect; nearly all actives have a fitted effect of over 50% in size
Outline: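 After 18 h compound exposure at 37 C, parental HEK293 cells (2,000/well) are lysed with CellTiter-Glo and luminescence is read following 30 min at room temperature.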

[9] = qHTS assay for cell viability of the p53RE-bla HCT-116 cell line (AID 743292); conditions: p53RE-bla HCT-116 viability, ATP luminescence, 16 h; series mostly up to 95 µM; also: % is scaled to controls: 0 for no effect and ±100 for the full control effect; nearly all actives have a fitted effect of over 55% in size
Outline: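 Readout: CellTiter-Glo luminescence after 30 min RT. Treatment: compounds in DMSO, 16 h, 37 C. Cells: CellSensor p53RE-bla HCT-116, 4,000/well, preincubated 5 h.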

[10] = molecular target: Atrial natriuretic peptide receptor 1 (Homo sapiens) (UniProt P16066); assay: Natriuretic polypeptide receptor (hNpr1) antagonism - Pilot screen (AID 1347049; calls by dose curve;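 also: HEK293 cells with hNpr1 and GloSensor cGMP luciferase stimulated by 0.1 nM hNppA; agonist-evoked cGMP luminescence read 20 min after hNppA addition; % is scaled to controls: 0 for no effect and ±100 for the full control effect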); conditions: hNpr1 cells, antagonist mode cGMP read-out; series mostly up to 57.5 µM
Outline: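 Receptor antagonism read as cGMP-dependent luminescence in hNpr1/pGS-40F HEK293 cells: pre-read after 30 min compound exposure, post-read 20 min after hNppA agonist at 0.1 nM final, all at room temperature, protected from light; A-71915 titration as control.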

T1 sequence (P35557 whole entry, looked up): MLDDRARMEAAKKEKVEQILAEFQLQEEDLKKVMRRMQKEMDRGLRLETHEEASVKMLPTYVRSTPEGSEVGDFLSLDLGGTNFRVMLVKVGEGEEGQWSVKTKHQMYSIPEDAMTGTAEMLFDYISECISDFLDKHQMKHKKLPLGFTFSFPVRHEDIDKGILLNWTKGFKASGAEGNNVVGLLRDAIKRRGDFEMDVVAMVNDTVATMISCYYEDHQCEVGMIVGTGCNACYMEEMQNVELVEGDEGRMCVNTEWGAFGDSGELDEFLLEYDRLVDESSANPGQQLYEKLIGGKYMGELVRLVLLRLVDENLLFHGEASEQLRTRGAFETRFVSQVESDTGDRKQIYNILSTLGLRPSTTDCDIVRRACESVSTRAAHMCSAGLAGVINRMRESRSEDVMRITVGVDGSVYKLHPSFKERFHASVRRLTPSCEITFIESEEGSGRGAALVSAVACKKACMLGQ
T1 sequence (Q14397 whole entry, looked up): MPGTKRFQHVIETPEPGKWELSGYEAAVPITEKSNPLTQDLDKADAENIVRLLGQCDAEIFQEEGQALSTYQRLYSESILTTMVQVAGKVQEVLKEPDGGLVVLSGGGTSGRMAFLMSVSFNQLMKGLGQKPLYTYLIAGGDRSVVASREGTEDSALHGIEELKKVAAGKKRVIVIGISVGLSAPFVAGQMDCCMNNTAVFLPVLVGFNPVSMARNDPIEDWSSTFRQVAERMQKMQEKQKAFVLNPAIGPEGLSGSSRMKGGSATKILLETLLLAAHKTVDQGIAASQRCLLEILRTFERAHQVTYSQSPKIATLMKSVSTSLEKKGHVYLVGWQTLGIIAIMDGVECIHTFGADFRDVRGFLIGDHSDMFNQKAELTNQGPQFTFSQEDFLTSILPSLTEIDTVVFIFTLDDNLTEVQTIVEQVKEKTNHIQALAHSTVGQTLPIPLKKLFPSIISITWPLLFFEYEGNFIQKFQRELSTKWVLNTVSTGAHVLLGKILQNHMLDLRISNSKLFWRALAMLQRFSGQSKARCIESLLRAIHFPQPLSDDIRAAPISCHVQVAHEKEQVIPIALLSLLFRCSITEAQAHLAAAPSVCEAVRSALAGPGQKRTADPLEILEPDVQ
Chain of Atrial natriuretic peptide receptor 1 (Homo sapiens) (P16066 whole entry, looked up): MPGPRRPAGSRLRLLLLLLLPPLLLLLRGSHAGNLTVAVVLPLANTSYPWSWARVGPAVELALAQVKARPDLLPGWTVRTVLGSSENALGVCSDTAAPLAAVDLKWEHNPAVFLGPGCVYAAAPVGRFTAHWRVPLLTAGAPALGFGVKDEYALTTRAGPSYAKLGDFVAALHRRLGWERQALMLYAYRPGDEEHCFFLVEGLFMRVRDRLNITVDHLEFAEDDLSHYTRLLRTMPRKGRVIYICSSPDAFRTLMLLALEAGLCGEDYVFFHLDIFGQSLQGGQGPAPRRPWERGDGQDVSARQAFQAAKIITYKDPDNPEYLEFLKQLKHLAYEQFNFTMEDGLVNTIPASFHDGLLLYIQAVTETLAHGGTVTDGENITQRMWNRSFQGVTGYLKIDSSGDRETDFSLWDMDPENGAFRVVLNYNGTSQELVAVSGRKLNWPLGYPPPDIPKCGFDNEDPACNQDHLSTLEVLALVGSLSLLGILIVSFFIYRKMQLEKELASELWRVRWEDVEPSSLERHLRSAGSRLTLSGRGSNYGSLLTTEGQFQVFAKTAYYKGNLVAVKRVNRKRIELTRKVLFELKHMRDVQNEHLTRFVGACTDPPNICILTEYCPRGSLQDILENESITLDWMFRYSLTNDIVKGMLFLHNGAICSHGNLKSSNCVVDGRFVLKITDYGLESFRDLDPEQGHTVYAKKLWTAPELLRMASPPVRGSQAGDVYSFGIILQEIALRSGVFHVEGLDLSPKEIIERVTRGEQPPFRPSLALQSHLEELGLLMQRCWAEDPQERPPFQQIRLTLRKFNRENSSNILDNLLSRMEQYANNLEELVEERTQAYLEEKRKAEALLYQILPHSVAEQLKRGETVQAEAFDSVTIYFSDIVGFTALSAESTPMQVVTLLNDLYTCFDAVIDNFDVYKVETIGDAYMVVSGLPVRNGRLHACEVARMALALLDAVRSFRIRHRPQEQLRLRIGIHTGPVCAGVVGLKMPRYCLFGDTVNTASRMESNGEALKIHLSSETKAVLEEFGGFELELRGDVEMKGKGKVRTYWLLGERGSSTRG

CC(=O)OCC1=C(C(=O)O)N2C(=O)[C@@H](NC(=O)Cc3ccccc3)[C@H]2SC1
inactive: max response [1] 7.9% | Potency [2] | Potency [3]

CC[C@H](C)[C@H](NC(=O)[C@H](Cc1ccccc1)NC(=O)[C@H](C)NC(=O)[C@H](CC(=O)O)NC(=O)[C@H](CCCCN)NC(=O)[C@H](CO)NC(=O)[C@@H]1CCCN1C(=O)[C@@H]1CCC(=O)N1)C(=O)NCC(=O)N[C@@H](CC(C)C)C(=O)N[C@@H](CCSC)C(N)=O ([pGlu]PSKDAFIGLM-NH2)
inactive: Potency [2] | Potency [3]

CCCCCc1ccc(C)cc1O
inactive: max response [1] 3.19% | Potency [2] | Potency [3]

C[N@+]12CCCC[C@@H]1CCC(=C(c1cccs1)c1cccs1)C2
inactive: Potency [2] | Potency [3]

CCCCCCCCCC(=O)NO
inactive: max response [1] -1.94% and 4.66% | Potency [2] | Potency [3]

CCN(CC)C(=O)c1cccnc1
inactive: max response [1] -8.37% | Potency [2] | Potency [3]

O=C1c2c(O)cccc2[C@H]([C@@H]2O[C@H](CO)[C@@H](O)[C@H](O)[C@H]2O)c2cc(CO)cc(O)c21
inactive: max response [1] -5.95% and -4.23% | Potency [2] | Potency [3]

CC12CCC(C1)C(C)(C)C2=O (configuration not stated)
inactive: max response [1] -0.872% | Potency [2] | Potency [3]

Oc1ccc(/C=C/c2cc(O)cc(O)c2)cc1
inactive: max response [4] 7.43% and -3.23% | outcome [5] | outcome [6] | outcome [7] | max response [1] -0.421% and 10.7% | max response [8] -22.7% and -15% | outcome [9] | Potency [2] | Potency [3] | outcome [10]

Cc1cc(=O)c(C(=O)N[C@@H](C(=O)N[C@@H]2C(=O)N3C(C(=O)O)=C(CSc4nnnn4C)CS[C@H]23)c2ccc(O)cc2)c[nH]1
inactive: max response [1] -4.61% | Potency [3]

CC[C@H]1OC(=O)C[C@@H](O)[C@H](C)[C@@H](O[C@@H]2O[C@H](C)[C@@H](O[C@H]3C[C@@](C)(O)[C@@H](O)[C@H](C)O3)[C@H](N(C)C)[C@H]2O)[C@@H](CC=O)C[C@@H](C)C(=O)/C=C/C(C)=C/[C@@H]1CO[C@@H]1O[C@H](C)[C@@H](O)[C@@H](OC)[C@H]1OC
inactive: max response [1] 19.1% and -3.87% | Potency [2] | Potency [3]
